CBX7 AlphaScr = CBX7 chromodomain binding inhibitors, primary screen, biochemical, AlphaScreen; Chromobox protein homolog 7 (Homo sapiens), O95931; AlphaScreen His6-CBX7 / biotin-H3K27me3 peptide binding; hits give low values; normalised signal (fraction of DMSO) (test concentration not listed); 66,000 compounds, 1.1% hits; AID 1224903, 2016; in the data active = normalised signal below about 0.5
Target sequence (O95931 whole entry, looked up): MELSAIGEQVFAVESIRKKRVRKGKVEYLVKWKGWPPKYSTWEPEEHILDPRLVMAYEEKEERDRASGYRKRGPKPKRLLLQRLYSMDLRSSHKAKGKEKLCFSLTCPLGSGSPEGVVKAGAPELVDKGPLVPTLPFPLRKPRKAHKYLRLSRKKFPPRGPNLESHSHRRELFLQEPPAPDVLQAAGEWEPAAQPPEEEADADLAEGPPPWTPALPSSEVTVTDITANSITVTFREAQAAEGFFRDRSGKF
Numbers without * were called inactive. Many of the other results were omitted from the sample, so hits are more common in it than they were.

SMILES	CBX7 AlphaScr
CCOc1ccc(-n2c(-c3ccc(OC)cc3)cc3c2CC(C)(C)CC3=O)cc1	0.4*
Cc1c(C(=O)Nc2ccc(F)cc2)oc2ccc(S(=O)(=O)N3CCCCC3)cc12	1
Cc1ccc(-c2csc(NC(=O)c3cccc(Oc4ccccc4)c3)n2)cc1	1.1
CCOC(=O)c1cnc2c(C(F)(F)F)cccc2c1Nc1ccc(O)cc1	0.8
Cc1ccc(NC(=O)Cn2cnc3sc(C(=O)NCCN4CCOCC4)c(C)c3c2=O)cc1Cl	1.2
COc1ccc(CCNC(=O)C2CCN(C(=O)c3sccc3-n3cccc3)CC2)cc1OC	1
COc1ccc(NC(=O)c2oc3ccc(S(=O)(=O)N(C)C4CCCCC4)cc3c2C)c(OC)c1	0.96
COc1cc(S(=O)(=O)NCCc2c(C)[nH]c3ccc(Br)cc23)c(C)cc1C	0.59
COCCN(CCOC)S(=O)(=O)c1ccc(C(=O)Nc2nnc(-c3ccccc3Cl)o2)cc1	0.27*
CCOC(=O)c1cnc2ccc(OCC)cc2c1N1CCN(C)CC1	1.2
Cc1cc(Nc2cccc(Cl)c2)n2c(nc3ccccc32)c1C#N	1
O=C(NCCCc1ccccc1)c1ccc2c(c1)NC(=O)c1ccccc1S2	1
Cc1ccccc1OCc1nc(C#N)c(N2CCOCC2)o1	0.86
Cc1sc2ncnc(Nc3ccc(F)cc3Cl)c2c1S(=O)(=O)N1CCC(C)CC1	1.1
Oc1c(C(Nc2ccccc2)c2ccccc2)ccc2cccnc12 (stereo unspecified)	0.24*
CCOC(=O)c1cnc2c(C)cc(C)cc2c1Nc1ccc(OCC)cc1	1.1
CCOc1ccc(NC(=O)C2CC(=O)N(c3ccccc3)C2)cc1 (stereo unspecified)	1
CCn1c(NC(=O)c2ccc(F)cc2)nc2ccccc21	0.8
COc1cc2c(cc1OC)C(C(=O)NCC1CCCO1)C1c3ccccc3CCN1C2=O (stereo unspecified)	1
CCc1ccc(-c2nc(CSCC(=O)N3CCN(c4cccc(C)c4C)CC3)c(C)o2)cc1	0.91
Cc1ccc(OCc2nc(C#N)c(N3CCCCCC3)o2)cc1	0.4*
CN(Cc1ccccc1)S(=O)(=O)c1ccc(C(=O)Nc2ccccc2-c2nc3ccccc3o2)cc1	1
Cc1cccc(C(=O)NCc2nc3ccccc3n2Cc2ccccc2F)c1	0.82
COc1ccccc1CN(C)CCc1ccccn1	1
Cc1cccn2c(Nc3ccc4c(c3)OCCO4)c(-c3ccsc3)nc12	0.93
SMILES	CBX7 AlphaScr
Cc1cccc(Nc2nc3ccccc3nc2-n2nc(C)cc2C)c1	2.6
CCOC(=O)c1ccccc1NC(=O)CN1C(=O)CC(c2ccc(OC)cc2)Sc2ccccc21 (stereo unspecified)	0.98
Oc1cccc(Nc2nc(-c3ccncc3)cs2)c1	0.77
O=C(O)c1ccc(Nc2nc(-c3ccccn3)cs2)cc1	0.18*
Cc1cccc(-c2nnc(NC(=O)c3ccc(Cl)cc3)o2)c1	0.86
COc1ccc(Cl)cc1NS(=O)(=O)c1ccc2c(c1)n(C)c(=O)c(=O)n2C	0.87
O=C(Cn1c(SCc2ccc(F)cc2)nc2ccncc21)Nc1ccc(F)c(Cl)c1	1
COc1ccc(CN2C(=O)c3cccnc3C2Nc2cc(Cl)c(OC)cc2OC)cc1 (stereo unspecified)	0.073*
O=C(NCCCn1ccnc1)c1cc(-c2ccc(Cl)c(Cl)c2)on1	0.89
COCCN(CCOC)S(=O)(=O)c1ccc(C(=O)Nc2nnc(-c3ccc(OC)cc3)o2)cc1	0.79
CCOC(=O)N1CCC(Nc2c(NCCN3CCCCC3C)c(=O)c2=O)CC1 (stereo unspecified)	0.93
Clc1ccc(/C=C/c2nc3ccccc3n2Cc2ccccc2)cc1	2
COc1ccc(OCc2nc(C#N)c(N3CCOCC3)o2)cc1	1
Cc1ccc(-n2cc(-c3ccc4c(c3)OCO4)nc2SCC(=O)Nc2cc(C)cc(C)c2)cc1	0.49*
Oc1ccc(-c2[nH]c(-c3cccc(Cl)c3)nc2-c2ccccc2)cc1	0.41*
Cc1ccc2nc(-c3ccccn3)c(NC3CCCC3)n2c1	0.12*
CCOc1cccc(CNc2ccc3[nH]c(=O)[nH]c3c2)c1OCc1ccc(Cl)cc1	0.44*
Clc1ccc(-c2csc(Nc3ccccc3)n2)cc1Cl	0.79
CC(=O)N1CCc2cc(S(=O)(=O)N3CCN(c4ccccc4)CC3)ccc21	0.95
O=C(Nc1c(C(=O)Nc2ccc(Cl)cc2)cnn1-c1ccccc1)c1cccc(F)c1	0.93
O=C(NC1CC1)c1cnn(-c2ccccc2)c1-n1cccc1	1
CCc1nc(SCC(=O)Nc2nnc(C)s2)n[nH]1	0.92
CC1CCN(CC(O)COCc2ccc(Cl)cc2)CC1 (stereo unspecified)	1.1
Nc1ncc(CSc2n[nH]c(-c3ccccc3)n2)s1	1
Brc1cccc(-c2nc(-c3ccccc3)c(-c3ccc(Oc4ccccc4)cc3)[nH]2)c1	0.79
SMILES	CBX7 AlphaScr
CCCCOc1ccc(OCCCC)c2c1nc(-c1ccccc1NC)c(=O)n2C	0.86
COc1ccccc1-c1nnc(NC(=O)c2ccc(S(=O)(=O)N3CCC(C)CC3)cc2)o1	0.85
O=C(Nc1ccc2c(c1)OCO2)[C@H](CSCc1ccccc1)N1Cc2ccccc2C1=O	0.71
Cc1cccc(-c2nnc(NC(=O)c3c(-c4ccccc4Cl)noc3C)s2)c1	1.2
CCOC(=O)c1cnc2ccc(OC)cc2c1Nc1cc(C)ccc1OC	1
Cc1cc(Cl)ccc1NC(=O)CC1Sc2ccccc2NC1=O (stereo unspecified)	1
Cc1ccccc1OCc1nc(C#N)c(N2CCCCCC2)o1	0.47*
CCN(c1ccccc1)S(=O)(=O)c1ccc(C(=O)Nc2nnc(COC)o2)cc1	0.79
COc1cccc(CNc2sc3c(c2C(=O)Nc2cc(OC)ccc2OC)CCCC3)c1	0.77
COc1ccc(-c2cn(-c3ccc(F)cc3)c(SCC(=O)Nc3cc(F)ccc3F)n2)cc1OC	0.88
CCCc1cc(-c2onc(C)c2-c2ccc3c(c2)OCCCO3)c(O)cc1OC	0.68
Cc1ccc(CCNC(=O)C2CCN(C(=O)c3cc4sccc4n3C)CC2)cc1	1.1
Cc1ccc(CNc2ccc3c(c2)ncn3C)cc1	0.65
CCOC(=O)c1cnc2ccc(OCC)cc2c1N1CCN(Cc2ccccc2)CC1	0.5*
CCOC(=O)N1CCN(c2c(NCCCc3ccccc3)c(=O)c2=O)CC1	1
N#Cc1nc(COc2ccccc2)oc1N1CCCCCC1	0.46*
COCc1nnc(NC(=O)c2ccc(S(=O)(=O)N3CCCC3)cc2)o1	0.57
O=C(CCc1nc(-c2cccs2)no1)Nc1ccccc1F	0.98
Cc1ccc(CNC(=O)c2ccc3nc(N4CCOCC4)sc3c2)cc1	1.1
Cc1ccc2c(c1)N(CCC(=O)NCc1cccnc1)C(=O)CO2	0.99
C=C(C)Cn1c(CCNC(=O)c2ccc(F)cc2)nc2ccccc21	0.94
COc1ccc(CCN2C(=O)CC(Cc3cc(C)cc(C)c3)C2=O)cc1OC (stereo unspecified)	0.98
Cc1ccc2nsnc2c1NC(=O)c1ncn[nH]1	0.45*
Cc1ccc2nc(-c3ccc(F)cc3)c(-c3ccc(F)cc3)nc2c1	1.3
Cc1ccc(CNc2ccc3c(c2)nc(C)n3C)cc1	0.96
CC(=O)c1ccc(C(=O)Nc2ccc(C)cc2C(=O)c2ccccc2)cc1	0.96
CCOc1ccc2nc(N3CCC(C(=O)O)CC3)sc2c1	1

Compound activity (PubChem BioAssay)
